In the supplement of paper PMC3334620:
Over roughly 33,000 sequences, “E-score (-0.5 to 0.5)” has its median near -0.0059; the highest 2% begin near 0.26. For the sample, the highest values were picked, then their nearest neighbours and some sequences at random.

Biological target: T1, Cin5 (UniProt P40917)
T1 sequence: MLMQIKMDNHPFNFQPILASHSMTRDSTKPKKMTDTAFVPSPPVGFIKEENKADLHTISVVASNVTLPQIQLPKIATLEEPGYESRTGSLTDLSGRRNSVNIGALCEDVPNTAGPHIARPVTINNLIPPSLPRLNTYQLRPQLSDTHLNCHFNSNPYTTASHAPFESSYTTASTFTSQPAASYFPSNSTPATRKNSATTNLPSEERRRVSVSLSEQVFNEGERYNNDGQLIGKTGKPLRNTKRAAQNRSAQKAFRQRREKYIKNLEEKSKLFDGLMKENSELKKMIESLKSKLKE
Assay: PBM E-score (8-mer binding enrichment) (E-score (-0.5 to 0.5)); higher = stronger / more preferred TF binding
Conditions: protein concentration: 100 nM; construct: GST-full length
Procedure: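 Universal 'all 10-mer' protein binding microarrays (Agilent AMADID 015681) probed with GST-tagged S. cerevisiae TFs (full-length or DBD) made by in vitro transcription/translation (PURExpress), about 100-200 nM. Bound TF was detected with fluorescent anti-GST. Each ungapped 8-mer (which stands for itself and its reverse complement) is scored by the PBM enrichment score (E-score), a modified Wilcoxon-Mann-Whitney statistic from -0.5 to +0.5, computed with the Universal PBM Analysis Suite. Scale: above 0.35 generally sequence-specific binding.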

Row | Sequence | PBM E-score
1 | GTTATGCA | 0.0592
2 | ATAAGCTA | 0.2
3 | CTCTAAGC | 0.0569
4 | AGGTATAT | 0.193
5 | GATATACA | 0.138
6 | CAAACTAC | 0.0495
7 | GAGATCTC | -0.0335
8 | AAGATATC | 0.207
9 | CAAATTAA | 0.191
10 | CTCACGCA | 0.274
11 | GTATTACA | 0.34
12 | ATCACATG | 0.00787
13 | AATATTCG | 0.19
14 | AATCCTAA | 0.0229
15 | CCCTCAGG | -0.164
16 | CAAGCACA | -0.0819
17 | TACATACA | 0.238
18 | TATCGATA | 0.0449
19 | GATTACGA | 0.434
20 | AGTATTCA | 0.165
21 | AATATCGA | 0.326
22 | CATAAGCA | 0.336
23 | AACCTGAC | 0.131
24 | AATTATGG | 0.156
25 | GCGCGCGC | 0.306

Row | Sequence | PBM E-score
26 | CTAAACTC | -0.0293
27 | CCTCGCAC | -0.0617
28 | AGTAGCCG | 0.0345
29 | ATAATTAG | 0.241
30 | GTTCAAAA | -0.105
31 | CGATCGCC | 0.0437
32 | AGATATAG | 0.149
33 | ACATTATC | 0.289
34 | AGGGATTA | 0.0341
35 | AACGATCG | 0.0832
36 | ATATAAGA | 0.301
37 | AGGTGGTA | 0.0927
38 | GGTAAGGA | -0.153
39 | CGGGTGTA | 0.0316
40 | CCCGTAAC | -0.0624
41 | ATTACACG | 0.0848
42 | CCTATTAC | 0.0787
43 | CAGCAGAA | -0.0607
44 | ATCTCGCA | 0.00313
45 | CCTTACTA | 0.0454
46 | GACCGGAA | -0.0318
47 | ACTTCCCG | -0.0152
48 | ATTACGCA | 0.25
49 | TATACTGA | 0.274
50 | ACACTCAC | 0.066

Row | Sequence | PBM E-score
51 | ATTGTTTG | 0.168
52 | AGATTACC | 0.14
53 | GCTGGGCA | -0.142
54 | GCATAGCA | -0.0462
55 | AGAAGGTG | 0.0112
56 | TCTTACCA | -0.0191
57 | ATGATAAC | 0.262
58 | GAATCGCA | -0.0879
59 | GCATATTA | 0.246
60 | ATCGGTGA | 0.103
61 | ATTATTCG | 0.288
62 | AAGGGCGA | -0.241
63 | CCTGCAGG | -0.134
64 | CAGCTATC | -0.0573
65 | CACGGGCC | -0.296
66 | GTGATGAA | 0.0186
67 | CGAAAGAC | 1e-05
68 | CATATTGA | 0.0883
69 | ATGTAAGA | 0.274
70 | CATGTAAA | -0.054
71 | AATCATAC | 0.206
72 | ATCTCGCC | 0.0516
73 | ATGATAAG | 0.204
74 | AGGTTCTC | -0.153
75 | AATCATTG | 0.207

Row | Sequence | PBM E-score
76 | ATGCTTCG | -0.0239
77 | ATCGACTG | 0.101
78 | CGGTAACG | -0.0557
79 | GATTGGAA | -0.0265
80 | ATCCGGAC | -0.149
81 | ACTAATCC | 0.125
82 | GCTATTAA | 0.0303
83 | ACTTTTCT | 0.0353
84 | ATGTCATA | 0.299
85 | AAAAATCT | 0.0604
86 | AATAATTA | 0.35
87 | CAGGGACA | -0.0907
88 | CTACACAG | -0.0209
89 | CATGTTGA | 0.293
90 | AGCCATCA | 0.131
91 | GCTTCTAA | -0.109
92 | CCTTTGTC | -0.0179
93 | ATAGGGCA | -0.0914
94 | TTAGTAAA | 0.269
95 | CATATAAG | 0.0464
96 | ACATTCAC | 0.093
97 | CGTGTTGC | -0.119
98 | TAATGAAA | 0.203
99 | AACATTAA | 0.114
100 | AGGGCACG | -0.206

Row | Sequence | PBM E-score
101 | AAACGCTG | -0.139
102 | ATAGAATA | 0.277
103 | ACGTCATC | 0.259
104 | AATATAAG | 0.276
105 | GTGGGGTA | 0.181
106 | ATTAATTG | 0.193
107 | AACCGAAC | -0.0782
108 | GATATTCC | 0.0678
109 | AAGAAGAA | 0.0684
110 | CATCATAA | 0.139
111 | GAATTCCA | 0.173
112 | GCTTACGA | 0.414
113 | ATGTCCAA | 0.0429
114 | AGATATGG | 0.26
115 | AATCGAGA | 0.171
116 | CGAATGAC | 0.275
117 | ATAACGTA | 0.313
118 | ATTTATAC | 0.253
119 | AGCTGCTA | -0.0218
120 | CTATAAAC | -0.00307
121 | CCCGTTTA | 0.069
122 | AATAATGG | 0.226
123 | CTGGGTTA | -0.0908
124 | TGACTTAA | 0.268
125 | ATATTATC | 0.233

Row | Sequence | PBM E-score
126 | ACGTATTA | 0.298
127 | ATGTCAGA | 0.114
128 | AATACATG | 0.195
129 | CTAAGCAA | 0.076
130 | ATGGACAG | -0.15
131 | CTTTGATA | 0.116
132 | GTATAAAC | 0.26
133 | TATAAATA | 0.283
134 | ACTATGTC | -0.0438
135 | GCGAGACC | -0.127
136 | ACATAACA | 0.286
137 | CATTGCTC | -0.157
138 | AGTGCTTA | 0.199
139 | ATTCCACG | 0.0808
140 | TACAATCA | 0.152
141 | CAGCATGC | -0.0241
142 | CAATAATA | 0.276
143 | GGCGCGGA | -0.189
144 | TACCGGTA | 0.0137
145 | CATCGTAA | 0.0929
146 | AGTATTTA | 0.0905
147 | ATATAACC | 0.188
148 | ACGCTTAT | 0.101
149 | ACTGTCGG | -0.186
150 | ATCCGGAA | 0.227

Row | Sequence | PBM E-score
151 | GTGTAATA | 0.193
152 | GCGTAAGC | 0.227
153 | ATTATTGA | 0.111
154 | ATTACGGC | 0.181
155 | GTGTTGAA | 0.0739
156 | CATTAATA | 0.187
157 | GGTATTAC | 0.271
158 | AAGGTATA | -0.0348
159 | AATATAAT | 0.177
160 | ATATCGAT | 0.265
161 | CTCGCGAC | 0.107
162 | GGATCAAA | 0.0839
163 | ATATTTTA | 0.201
164 | CAATGATA | 0.182
165 | ACATGTTA | 0.126
166 | ATTGCGTA | 0.287
167 | AAGGGTAC | -0.137
168 | AAGGCACC | -0.0903
169 | ATAACATG | 0.0972
170 | CCGCACAG | -0.0131
171 | AAGATATG | 0.268
172 | GCTTACTA | 0.388
173 | AAGTCAAC | 0.0456
